# Experimental data reported in PubChem BioAssay AID1445 (SRMLSC, 2008).
# The whole screen tested about 220,000 compounds, of which about 910 (0.41%) were called active. The sample holds actives, similar compounds and a random draw of the others, so the mix is not that of the screen. Potency and affinity values are given separately. A number with no mark means an inactive call.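 Rule for the calls: active = primary inhibition above the hit cutoff, then over 50% inhibition at one or more dose response concentrations (cut at about 23% in these data, passing the limit was not always enough); inconclusive = conflicting primary data, or primary hits not chosen for dose response; inactive = low primary inhibition, or under 50% at every dose.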
# Molecular target: Aminopeptidase N (Plasmodium falciparum (isolate 3D7)) (UniProt O96935)
# Test: P. falciparum M1AAP inhibitors, biochemical, fluorogenic H-Leu-NHMec substrate, 1536-well (AID 1445);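 note: plate controls were DMSO full reaction for no effect and no enzyme background for full effect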
# Details: recombinant M1AAP, H-Leu-NHMec fluorogenic kinetic assay
# [1] = at 30 µM, stronger effect = higher value unless noted
# Sequence of Aminopeptidase N (Plasmodium falciparum (isolate 3D7)) (O96935 whole entry, looked up): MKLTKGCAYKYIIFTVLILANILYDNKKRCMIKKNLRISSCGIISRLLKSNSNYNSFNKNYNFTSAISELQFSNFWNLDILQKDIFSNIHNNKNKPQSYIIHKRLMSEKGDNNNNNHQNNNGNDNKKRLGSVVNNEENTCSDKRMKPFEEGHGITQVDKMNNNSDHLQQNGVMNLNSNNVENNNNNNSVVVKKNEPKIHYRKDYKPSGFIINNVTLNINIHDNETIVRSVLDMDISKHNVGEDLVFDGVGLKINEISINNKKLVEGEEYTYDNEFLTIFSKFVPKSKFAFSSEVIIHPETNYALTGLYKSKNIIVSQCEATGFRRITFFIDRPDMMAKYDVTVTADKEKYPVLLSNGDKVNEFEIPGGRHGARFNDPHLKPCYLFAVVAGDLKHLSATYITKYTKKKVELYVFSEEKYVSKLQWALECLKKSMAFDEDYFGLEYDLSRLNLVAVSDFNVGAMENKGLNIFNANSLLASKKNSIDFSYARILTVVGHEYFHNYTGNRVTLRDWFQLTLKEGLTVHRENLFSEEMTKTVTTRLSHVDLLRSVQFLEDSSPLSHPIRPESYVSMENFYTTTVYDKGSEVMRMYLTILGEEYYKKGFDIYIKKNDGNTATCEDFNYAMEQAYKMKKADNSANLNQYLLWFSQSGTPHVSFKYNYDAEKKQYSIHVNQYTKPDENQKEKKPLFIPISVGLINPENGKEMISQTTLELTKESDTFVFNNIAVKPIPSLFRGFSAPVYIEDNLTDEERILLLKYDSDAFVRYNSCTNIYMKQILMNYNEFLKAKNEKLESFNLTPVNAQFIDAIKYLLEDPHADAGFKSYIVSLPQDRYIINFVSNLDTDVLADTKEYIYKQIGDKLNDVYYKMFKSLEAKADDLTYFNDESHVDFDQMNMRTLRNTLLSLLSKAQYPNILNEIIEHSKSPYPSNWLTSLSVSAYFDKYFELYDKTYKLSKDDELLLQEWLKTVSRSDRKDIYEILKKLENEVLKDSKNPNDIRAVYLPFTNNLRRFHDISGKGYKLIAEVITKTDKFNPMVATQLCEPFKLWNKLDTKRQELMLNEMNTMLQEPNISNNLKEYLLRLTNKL
structure (smiles),measurement,setting,value
CCCCC(CCC(=O)Nc1ccccc1C(=O)OCC)C(=O)O (stereo not given),inhibition,[1],0.91%
CCN(CC)S(=O)(=O)c1ccc(C)c(NC(=O)c2cc(C)oc2C)c1,inhibition,[1],3.95%
O=C(O)CCC(=O)N(Cc1ccco1)C1CC(=O)N(c2ccccc2)C1=O (stereo not given),inhibition,[1],7.06%
CCOC(=O)N1CCN(c2c(NCc3ccccc3OC)c(=O)c2=O)CC1,inhibition,[1],1.73%
CCOC(=O)N1CCN(c2c(NCc3ccc(Cl)cc3)c(=O)c2=O)CC1,inhibition,[1],5.09%
COc1ccc(C(=O)N/N=C/c2cc3ccccc3[nH]c2=O)cc1,inhibition,[1],6.42%
COc1cc2ccccc2cc1C(=O)NC(=S)Nc1cccc(C(=O)O)c1C,inhibition,[1],8.01%
COCCNC(=S)N1CCc2cc(OC)c(OC)cc2C1COc1ccc(C(C)C)cc1 (stereo not given),inhibition,[1],15.1%
O=C(Oc1c(CN2CCOCC2)cc(Cl)c2cccnc12)c1ccccc1,inhibition,[1],4.42%
CN1CCN(Cc2cc(Cl)c3cccnc3c2OC(=O)c2cccs2)CC1,inhibition,[1],-1.84%
CCOC(=O)c1cc2c(=O)n3ccccc3nc2n(CCOC)c1=NC(=O)C(C)(C)C,inhibition,[1],16.9%
CCOC(=O)c1cc2c(=O)n3ccccc3nc2n(CCCOC)c1=NC(=O)c1ccncc1,inhibition,[1],10.7%
CCOC(=O)c1cc2c(=O)n3ccccc3nc2n(CCOC)c1=NC(=O)c1ccncc1,inhibition,"at 30 µM, stronger effect = higher value",45.3% (active)
same,inhibition,at 100 µM (top of the series),16.6%
O=C(NCCc1ccccc1)C1CCN(c2nc3ccccc3o2)CC1,inhibition,[1],1.06%
O=S(=O)(c1ccc2c(c1)OCCO2)N1CCC(n2nnc3cc(C(F)(F)F)ccc32)CC1,inhibition,[1],-4.12%
O=S(=O)(c1ccc2c(c1)OCCO2)N1CCC(n2cnc3cc(F)ccc32)CC1,inhibition,[1],2.37%
COc1ccc(CCNC(=O)C2CCN(S(=O)(=O)c3cc(OC)ccc3OC)CC2)cc1,inhibition,[1],14.3%
CCOc1cc(/C=C(/C#N)c2nc3ccccc3[nH]2)ccc1Oc1ccc([N+](=O)[O-])cn1,inhibition,[1],1.44%
O=C(COC(=O)c1ccccc1NC(=O)c1ccco1)NCc1ccc2c(c1)OCO2,inhibition,[1],-2.79%
Cc1cccc(NC(=O)c2ccccc2OCC(=O)c2ccc(F)cc2)c1,inhibition,[1],3.15%
COc1cc(OC)cc(-c2nnc(SCC(=O)N(Cc3ccccc3)C(C)(C)C)o2)c1,inhibition,[1],1.01%
CCc1nnc(NC(=O)CSc2nnc(-c3ccco3)o2)s1,inhibition,[1],-0.37%
CN(C)C(=O)N1CCCC(C(=O)NCCc2ccccc2)C1 (stereo not given),inhibition,[1],2.4%
O=C(N/N=C/c1ccc(-c2cccc([N+](=O)[O-])c2)o1)c1ccc([N+](=O)[O-])cc1,inhibition,[1],2.39%
